The record followed here is PubChem BioAssay (NCATS).

Results filed as inconclusive are left out. Calls of active or inactive are those of the source. Unless noted, the call rests on the fitted dose curve; in most records, active means well fitted curve in the direction sought with a large enough effect; inconclusive means small, poorly fitted or top-dose-only effect, or another doubt; inactive means no such curve, though single readings can be large; an effect the other way counts as inactive or inconclusive.

Chain of Nicotinamide N-methyltransferase (Homo sapiens) (P40261 whole entry, looked up): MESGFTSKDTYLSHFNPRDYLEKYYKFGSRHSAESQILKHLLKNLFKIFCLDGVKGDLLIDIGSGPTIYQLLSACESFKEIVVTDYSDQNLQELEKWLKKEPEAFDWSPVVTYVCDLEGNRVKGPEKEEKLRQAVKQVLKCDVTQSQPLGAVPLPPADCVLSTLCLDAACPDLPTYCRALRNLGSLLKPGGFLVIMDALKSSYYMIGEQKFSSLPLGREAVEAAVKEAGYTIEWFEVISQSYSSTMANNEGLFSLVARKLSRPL

One test addresses Nicotinamide N-methyltransferase (Homo sapiens) (UniProt P40261). As to the kind of experiment: Confirmatory Screen for Target Class Profiling of Small Molecule Inhibitors of Methyltransferases (AID 1745852). As to conditions: MTase-Glo luminescence, SAH detection, recombinant enzyme; measured here: NNMT max response; stronger effect = lower value.
In the case of `C=CC(=O)Nc1cccc(Nc2nc(Nc3ccc(OCCOC)cc3)ncc2F)c1`, the activity was -65.2%.

Turning to `CCn1c(-c2nonc2N)nc2c(C#CC(C)(C)O)ncc(OCC3CCCNC3)c21` (stereo not drawn), the activity was -28%.

With `COc1c2c(c(C)c3c1C(=O)OC3)O[C@@]1(C)C[C@@H](OC(C)=O)[C@]34O[C@](OC)(CC[C@]3(C)[C@H]1C2)OC4(C)C`, the activity was -50.2%.

The target of a further test is Phenylethanolamine N-methyltransferase (Homo sapiens) (UniProt P11086). The test is described as above. Conditions: MTase-Glo luminescence, SAH detection, recombinant enzyme; measured here: PNMT max response; stronger effect = lower value.
Chain of Phenylethanolamine N-methyltransferase (Homo sapiens) (P11086 whole entry, looked up): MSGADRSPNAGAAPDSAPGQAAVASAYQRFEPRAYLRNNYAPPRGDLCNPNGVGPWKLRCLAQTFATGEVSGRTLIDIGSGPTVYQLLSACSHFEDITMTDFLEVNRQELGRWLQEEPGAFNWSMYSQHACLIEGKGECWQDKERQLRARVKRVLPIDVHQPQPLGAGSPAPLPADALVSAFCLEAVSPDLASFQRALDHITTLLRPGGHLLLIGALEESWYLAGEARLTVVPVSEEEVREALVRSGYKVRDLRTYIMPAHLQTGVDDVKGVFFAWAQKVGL
In the case of `C=CC(=O)Nc1cccc(Nc2nc(Nc3ccc(OCCOC)cc3)ncc2F)c1`, the activity is -40.1%.

`CCn1c(-c2nonc2N)nc2c(C#CC(C)(C)O)ncc(OCC3CCCNC3)c21` (stereo not drawn): the activity was -3.65%.

For the compound `COc1c2c(c(C)c3c1C(=O)OC3)O[C@@]1(C)C[C@@H](OC(C)=O)[C@]34O[C@](OC)(CC[C@]3(C)[C@H]1C2)OC4(C)C`, the activity is -7.63%.

Test system in the next test: not listed separately
As to the kind of experiment: NCATS anti-infectives library activity on HEK293 viability as a counter-qHTS vs the C. elegans viability qHTS (AID 1745854).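 Further: HEK293 cells exposed to compounds for 24 hr before the viability read; on the % scale 0 is the no-effect control and ±100 the full control effect.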 As to conditions: HEK293 viability counter-screen; series mostly up to 41.8 µM; activity change, negative = cytotoxicity: at the top concentration. The method in brief:
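HEK293 cells (1,500/well) exposed 24 hr at 37C to 1:5 titrations, up to 41.7 uM final; counter-screen to a C. elegans viability qHTS. Viability by CellTiter-Glo luminescence after 10 min at room temperature; digitonin as control.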
As for `Cn1cc(-c2ccc(S(=O)(=O)n3ccc(/C=C/C(=O)Nc4ccccc4N)c3)cc2)cn1`, the “activity change, negative = cytotoxicity” value was -11.9% (inactive).

Regarding `O=C(NO)c1ccc(CC(=O)N(CCO)c2ccccc2)cc1`, the “activity change, negative = cytotoxicity” value was -0.685% (inactive).

`CCC[C@@]1(CCc2ccccc2)CC(O)=C([C@H](CC)c2cccc(NS(=O)(=O)c3ccc(C(F)(F)F)cn3)c2)C(=O)O1`: the “activity change, negative = cytotoxicity” value was -12.3% (inactive).

In the case of `NS(=O)(=O)c1ccc(NC(=O)Nc2ccc(F)cc2)cc1`, the “activity change, negative = cytotoxicity” value was -11.8% (inactive).

Take `Cc1onc(-c2ccccc2)c1C(=O)N1CCN(c2ccc([N+](=O)[O-])cc2Cl)CC1`: the “activity change, negative = cytotoxicity” value was -15% (inactive).

Turning to `O=C(Cc1cccc(OC(F)(F)F)c1)Nc1ccc(CCCCc2nnc(NC(=O)Cc3ccccn3)s2)nn1`, the “activity change, negative = cytotoxicity” value was 6.63% (inactive).

As for `C[C@H]1CO[C@@H]2Cn3cc(C(=O)NCc4ccc(F)cc4F)c(=O)c(O)c3C(=O)N12`, the “activity change, negative = cytotoxicity” value is 5.18% (inactive).

As to `CCCN1CCC=C(c2cc(-c3ccc(C)cc3)no2)C1`, the “activity change, negative = cytotoxicity” value was -16.4% (inactive).

Take `CC(C)(CNC(=O)c1cccc(-c2noc(C(F)(F)F)n2)c1)c1coc(-c2ccccc2)n1`: the “activity change, negative = cytotoxicity” value was -17% (inactive).

For `CCC[C@H](N[C@H]1CCc2cc(F)cc(F)c2C1)C(=O)Nc1cn(C(C)(C)CNCC(C)(C)C)cn1`, the “activity change, negative = cytotoxicity” value is -1.21% (inactive).

On to `COc1cc(C[C@H]2C(=O)OC[C@@H]2Cc2ccc(OC)c(OC)c2)ccc1O`, for which the “activity change, negative = cytotoxicity” value was -26.7% (inactive).

Consider `Cc1cc2ncc(C(=O)NCC(C)(C)NCC(=O)N3CCC[C@H]3C#N)cn2n1`, for which the “activity change, negative = cytotoxicity” value was 6.98% (inactive).

Regarding `COc1cccc(N2CCN(C3=Nc4c(F)cccc4[C@H](CC(=O)O)N3c3cc(C(F)(F)F)ccc3OC)CC2)c1`, the “activity change, negative = cytotoxicity” value is -3.24% (inactive).

As for `O=C(Nc1ncc([N+](=O)[O-])s1)c1ccccc1O`, the “activity change, negative = cytotoxicity” value was -8.45% (inactive).

Regarding `Cn1nc(C(C)(C)C)cc1C(=O)N[C@@H](Cc1cccc(Cl)c1)C(=O)NCC#N`, the “activity change, negative = cytotoxicity” value is -6.57% (inactive).

On to `CO[C@H]1C[C@@H]2CC[C@@H](C)[C@@](O)(O2)C(=O)C(=O)N2CCCC[C@H]2C(=O)O[C@H]([C@@H](C)C[C@@H]2CC[C@@H](O)[C@H](OC)C2)CC(=O)[C@H](C)/C=C(\C)[C@@H](O)[C@@H](OC)C(=O)[C@H](C)C[C@H](C)/C=C/C=C/C=C/1C`, for which the “activity change, negative = cytotoxicity” value is -6.54% (inactive).

Consider `CN(C)C(=O)Nc1cccc(-c2ccc(N(C)C)cc2)c1`, for which the “activity change, negative = cytotoxicity” value was -8.8% (inactive).

In the case of `CC(C)CCNC(=O)[C@H](CC(C)C)NC(=O)[C@H]1O[C@@H]1C(=O)O`, the “activity change, negative = cytotoxicity” value is -3.92% (inactive).

Turning to `CC(=O)C1=C(O)C=C2Oc3c(C(C)=O)c(O)c(C)c(O)c3[C@]2(C)C1=O`, the “activity change, negative = cytotoxicity” value was 10.2% (inactive).

For `COc1ccc(NC(=O)c2ccc(C(=N)N(C)C)cc2)c(C(=O)Nc2ccc(Cl)cn2)c1`, the “activity change, negative = cytotoxicity” value was -3.04% (inactive).

For the compound `Cc1cnc(-c2ccccc2C(C)C)nc1NCc1ccc(-n2ccnn2)cc1`, the “activity change, negative = cytotoxicity” value is -18.8% (inactive).

In the case of `O=C(NC[C@H]1CN(c2ccc(N3CCOCC3=O)cc2)C(=O)O1)c1ccc(Cl)s1`, the “activity change, negative = cytotoxicity” value is 7.46% (inactive).

For the compound `O=C(NCC1(c2nc(-c3ccccc3)cs2)CCOCC1)c1cccc(-c2noc(C(F)(F)F)n2)c1`, the “activity change, negative = cytotoxicity” value was -4.3% (inactive).

Consider `O=c1[nH]c([C@@H]2CCCN2)nc2c1oc1ccc(Cl)cc12`, for which the “activity change, negative = cytotoxicity” value is -6.24% (inactive).

Turning to `COC1CCN(C(=O)c2cc(Cc3n[nH]c(=O)c4ccccc34)ccc2F)CC1`, the “activity change, negative = cytotoxicity” value was -6.92% (inactive).

With `CCCC(CCC)C(N)=O`, the “activity change, negative = cytotoxicity” value is -16% [at 83.3 µM] (inactive).

For the compound `O=C(Nc1cc(C(F)(F)F)ccc1N1CCCCC1)c1ccncc1`, the “activity change, negative = cytotoxicity” value is -26.1% (inactive).

`CCCc1ccc(OCC(=O)N(Cc2nc(-c3cccnc3)no2)C(C)C)cc1`: the “activity change, negative = cytotoxicity” value was -18.8% (inactive).

Test system in another test: not listed separately
As to the kind of experiment: NCATS anti-infectives library activity on the primary C. elegans qHTS viability assay (AID 1745855; calls by dose curve; further: potency means the concentration at half of the fitted maximal effect). Conditions: C. elegans worm area imaging, day 7; series mostly up to 41.8 µM. The method in brief: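 Viability read-out is GFP fluorescence of PE254-GFP-FLuc C. elegans, measured by laser cytometry (488 nm) at day 0, 3 and 7. Ten L1 worms per well were incubated 7 days at 21 °C with compounds and bacterial capsules in S medium.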
Turning to `NS(=O)(=O)c1ccc(NC(=O)Nc2ccc(F)cc2)cc1`, the Potency is 12.9 µM (active).

As for `CCCN1CCC=C(c2cc(-c3ccc(C)cc3)no2)C1`, the Potency was 6.48 µM (active).

Regarding `CCC[C@H](N[C@H]1CCc2cc(F)cc(F)c2C1)C(=O)Nc1cn(C(C)(C)CNCC(C)(C)C)cn1`, the “outcome” value was “inactive”.

`Cn1nc(C(C)(C)C)cc1C(=O)N[C@@H](Cc1cccc(Cl)c1)C(=O)NCC#N`: the “outcome” value is “inactive”.

Take `O=C(Nc1cc(C(F)(F)F)ccc1N1CCCCC1)c1ccncc1`: the “outcome” value was “inactive”.

Consider `CCCc1ccc(OCC(=O)N(Cc2nc(-c3cccnc3)no2)C(C)C)cc1`, for which the “outcome” value was “inactive”.

Test system in the next test: not listed separately
As to the kind of experiment: Viability counterscreen for antagonist of constitutive androstane receptor (CAR) against the NCATS DSHEA and TCM libraries (AID 1794837).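 Further: compound exposure lasted 24 h before viability reading; 0% is about no effect.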 Conditions: CAR reporter cell line viability counterscreen, qHTS; series mostly up to 40 µM; viability change, negative = cytotoxic: at the top concentration. An excerpt: Assay Development and Screening Technology Laboratory (ADST)
National Center for Advancing Translational Sciences (NCATS), Rockville, MD
National Institute of Health (NIH), Bethesda, Maryland
Dietary Supplements and Natural Products have minor oversight of their safety and efficacy. We assembled a collection of Dietary Supplements and Natural Products (DSNP) as well as Traditional Chinese Medicinal (TCM) Plant extracts, which were screened against an in vitro panel of assays, including a liver cytochrome p450 enzyme panel, CAR/PXR signaling pathways, and P-gp transporter assays, to assess their activity. This pipeline facilitated the interrogation of Natural Product-Drug Interaction (NaPDI) through prominent metabolizing pathways. In addition, we compared the activity profiles of the DSNP/TCM substances with those of an approved drug collection. Many of the approved drugs have well-annotated mechanisms of action (MOA) while the MOAs for most of the DSNP and TCM samples remain unknown. Based on the premise that compounds with similar activity profiles tend to share similar targets or MOA, we clustered the library activity profiles to identify overlap with the NCATS Pharmaceutical Collection to predict the MOAs of the DSNP/TCM substances. Overall, we highlight four significant bioactivity profiles (measured by p-values) as examples of this prediction.
To this end, we profiled both collections for potential CAR and/or PXR activity, employing a previously published 1536-well qHTS assay.
PROTOCOL TABLE (as described by Inglese J, Shamu CE and Guy RK. 2007)
SEQUENCE No. (e.g., 1, 2, 3, etc.); […] (e.g., Cells, Incubation, Reagent, etc.); VALUE; DESCRIPTION.
1; Cells; 4 uL; 1536-well white Greiner assay plate.
2; Incubation; 5 hours; 37C, 95% humidity, 5% CO2. […]
8; Detector 1; Fluorescence intensity; ViewLux plate reader (excitation 405 nm, emission 540 nm). […]
11; Detector 2; Luminescence intensity; ViewLux. […]
8. Fluorescence intensity (Ex/Em = 405 nm/540 nm) is obtained using the ViewLux plate reader to determine cell viability. […]
10. Luminescence intensity is read using the ViewLux detector. […]
For `CC(=O)C1=C(O)C=C2Oc3c(C(C)=O)c(O)c(C)c(O)c3[C@]2(C)C1=O`, the “viability change, negative = cytotoxic” value was -0.286% (inactive).

Take `O=C(O)CC(O)(CC(=O)O)C(=O)O`: the “viability change, negative = cytotoxic” value is 1.52% (inactive).

As for `C=C1[C@H]2CC[C@H](C(=O)O)[C@@]23CC[C@H](C3)C1(C)C`, the “viability change, negative = cytotoxic” value was 4.48% (inactive).
